High-throughput results from PubChem BioAssay.
Tau fluor cs – counter-screen for tau fibril formation inhibitors. tau K18 P301L Alexa594 fluorescence, heparin fibrillization. Potency, µM (highest dose often 57.7 µM), for inactives: top-dose activity change, negative = decrease. actives 0.93% (n = 280,000). AID 1463; also: nearly all actives have a fitted effect of over 55% in size
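Human tau K18 P301L (15 uM unlabeled, 0.24 uM Alexa 594-labeled) in 100 mM sodium acetate pH 7 with 20 uM heparin, 6 hr at 37 C. ThT 30 uM added, 1 hr ambient; Alexa 594 FP and total fluorescence read at 555/632 nm.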
GoLoco inh red – RGS12 GoLoco-Gai1 interaction inhibition | P63096 | Gai1:RGS12 GoLoco peptide FP, rhodamine, 10 min | Potency, µM (highest dose often 61.6 µM), without a hit: at the top dose activity, negative = inhibition, hits mostly inhibitors | actives 0.44% (n = 230,000); active = well fitted inhibition curve with a large enough effect, not every such curve was filed as active; inactive = no such curve, though single readings can be large or run the other way; also: nearly all actives have a fitted effect of over 30% in size
Tau fibril FP – blocks human tau fibril formation measured by polarization | P10636 | Potency, µM (highest dose often 57.7 µM), for inactives: at the highest dose activity, negative = inhibition, hits mostly inhibitors | K18 P301L tau heparin fibrillization, Alexa594 FP, 6 h | actives 0.39% (n = 280,000); also: nearly all actives have a fitted effect of over 55% in size
Target sequence (P10636 561-689 P618L limits assumed): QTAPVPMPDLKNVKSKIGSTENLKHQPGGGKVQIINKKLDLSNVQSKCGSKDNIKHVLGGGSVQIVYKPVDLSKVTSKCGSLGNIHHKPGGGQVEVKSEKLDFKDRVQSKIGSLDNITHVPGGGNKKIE
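Steps: dispense K18 P301L tau (15 uM plus 0.24 uM Alexa 594 tracer, final) in pH 7 sodium acetate; add compound; add heparin (20 uM final); incubate 6 hr, 37 C; add ThT (30 uM final); after 1 hr ambient, read FP.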
Tau ThT inhib – inhibitors of human tau fibril formation, thioflavin T binding; AID 1460; Potency, µM (top dose mostly 57.4 µM), without a hit: top-dose activity, negative = inhibition, actives largely listed as inhibitors; actives 2.1% (n = 270,000); recombinant tau K18 P301L (four-repeat tau fragment), heparin-induced fibrillization, ThT fluorescence; P10636; also: nearly all actives have a fitted effect of over 55% in size
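Tau K18 P301L fragment (15 uM unlabeled plus 0.24 uM Alexa 594-labeled) in 100 mM sodium acetate pH 7 with compound, fibrillization induced by 20 uM heparin for 6 hr at 37 C. Thioflavin T (30 uM) added, fluorescence read after 1 hr (ex 450, em 510 nm).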
TRb-SRC2 inh – TRbeta-SRC2 interaction inhibition. TRbeta-SRC2 peptide binding, fluorescence polarization; receptor liganded with 1 µM T3. Potency, µM (highest dose often 106 µM), for the others: top-dose activity change, negative = inhibition, actives largely listed as inhibitors. actives 0.065% (n = 280,000);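 also: plate controls were bound peptide for no effect and peptide without receptor for full effect; nearly all actives have a fitted effect of over 50% in size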
Target sequence (P10828 whole entry, looked up): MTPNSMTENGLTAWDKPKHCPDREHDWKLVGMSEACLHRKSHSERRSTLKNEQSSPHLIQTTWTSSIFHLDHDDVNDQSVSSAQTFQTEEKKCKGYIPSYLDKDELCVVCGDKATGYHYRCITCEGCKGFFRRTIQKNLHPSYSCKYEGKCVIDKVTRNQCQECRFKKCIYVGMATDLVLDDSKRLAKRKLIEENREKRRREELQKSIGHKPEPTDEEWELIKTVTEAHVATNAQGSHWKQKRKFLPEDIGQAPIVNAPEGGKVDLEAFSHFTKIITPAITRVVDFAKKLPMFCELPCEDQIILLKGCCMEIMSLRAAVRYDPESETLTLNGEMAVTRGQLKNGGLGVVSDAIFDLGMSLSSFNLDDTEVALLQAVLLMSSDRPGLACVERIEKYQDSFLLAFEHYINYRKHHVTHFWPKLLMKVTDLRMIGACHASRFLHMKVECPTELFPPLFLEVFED
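Binding of a 20-amino-acid Texas Red SRC2 peptide (20 nM) to TRb ligand-binding domain (0.6 uM) with agonist T3 at 1 uM was followed by fluorescence polarization after a 5 hr room-temperature incubation.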
TexasRed fluor – counter-screen for TRb-SRC2 inhibitors: fluorescence interference; TRb/SRC2 Texas Red total fluorescence interference; Potency, µM (titrated, usually from 106 µM), without a hit: top-dose fluorescence change, negative = quenching; actives 0.29% (n = 280,000); active = well fitted curve in either direction with a large enough effect; inconclusive = small, poorly fitted or top-dose-only effect
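Human TRβ ligand-binding domain (0.6 uM) and Texas Red SRC2 peptide (20 nM) in Tris buffer with 1 uM T3 and 5% DMSO were incubated with pinned compound for 5 hr at ambient temperature. Total fluorescence was computed as S + 2P (555/632 nm).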
An asterisk follows results filed as active; ? = inconclusive; . = not tested or not shown; ! = not active in a repeat; [ ] = remark or other dose. The list is not random: actives were taken first. Their share in the collection is about 3.2%. Unless noted, calls follow the shape of the dose curve; as a rule, active = well fitted curve in the direction sought with a large enough effect; inconclusive = small, poorly fitted or top-dose-only effect, or another doubt; inactive = no such curve, though single readings can be large; an effect the other way counts as inactive or inconclusive. Unless noted, % is scaled to controls: 0 for no effect and ±100 for the full control effect; potency is read from the fitted curve at half-maximal effect.

SMILES | Tau fluor cs | GoLoco inh red | Tau fibril FP | Tau ThT inhib | TRb-SRC2 inh | TexasRed fluor
Cc1ccc(C(=O)Oc2csc(=S)n2C(=O)c2ccc(C)cc2)cc1 | -29.7% | 22.8% | ? | 10µM* | 1.7% | -11.6%
O=C1OCCN1C(=O)[C@H]1[C@H](c2ccc(F)cc2)C(c2cccc(Cl)c2)=NN1c1ccccc1 | ? | 6.3% | -10.4% | -4.0% | 3.8% | -3.3%
COc1ccc(Nc2nc(Nc3ccc(OC)cc3)nc(SC3=NCCS3)n2)cc1 | 14.1µM*[quencher] | 2.4% | 13.6% | ? | 0.7% | -2.2%
COc1cccc2c1C(=O)c1c(O)c3c(c(O)c1C2=O)C[C@@](O)(C(=O)CO)C[C@@H]3O[C@H]1C[C@H](N)[C@H](O)[C@H](C)O1 | -6.0% | 2.82µM* | 25.1µM* | 3.16µM* | 22.4µM*! | 100µM*[fluorescent]
OC[C@@H]1[C@@H](c2ccccc2)C(c2cccc(Cl)c2)=NN1c1ccccc1 | 17.8µM*[quencher] | 13.8%[88.7 µM] | ? | ? | -2.1% | -5.8%
COc1cccc2c1C(=N)c1c(O)c3c(c(O)c1C2=O)C[C@](O)(C(C)=O)C[C@@H]3O[C@H]1C[C@H](N)[C@@H](O)[C@H](C)O1 | . | 0.5%[14.2 µM] | . | . | . | .
CC(=O)C(=Nc1ccccc1Cl)NNc1ccc(Cl)cc1 | ? | -19.3% | ? | 6.31µM* | -13.0% | 2.7%
C=CCNC(=S)N1CCN(c2ccc([N+](=O)[O-])cc2)CC1 | -9.8% | . | 0.6% | 12.6µM* | -1.5% | -5.6%
COc1ccc2oc(=O)c(-c3csc(Nc4ccc(O)cc4)n3)cc2c1 | 3.16µM*[quencher] | -6.3% | -15.1% | 2.24µM* | -6.5% | -4.0%
C=CCCCCCCCCC=O | . | . | . | . | -4.6%[201 µM] | -0.7%[201 µM]
Cc1c(N2C(=O)c3ccccc3C2=O)c(=O)n(-c2ccccc2)n1C | 6.5% | 9.4% | 8.9% | 12.9% | -2.6% | -1.5%
N#C/C(=N/Nc1ccc([N+](=O)[O-])cc1)C(=N)N1CCCCC1 | -28.9% | 16.4% | 0.2% | 10µM* | 1.2% | -3.5%
COc1ccc(NC2=CC(c3ccc(OC)c(OC)c3)N(c3ccc(OC)cc3)C2=O)cc1 (configuration not stated) | 0.3% | 14.6% | 7.6% | -1.5% | 2.2% | -2.4%
COc1cccc2c1C(=O)c1c(O)c3c(c(O)c1C2=O)C[C@@](O)(C(=O)CO)C[C@@H]3O[C@@H]1C[C@H](N)[C@H](O)[C@H](C)O1 | 10.2% | 11.2µM* | ? | 12.6µM* | 25.1µM* | 44.7µM*[fluorescent]
CCOC(=O)c1ccc2c(c1)N(CC(=O)N(C)c1ccccc1)C(=O)c1ccccc1S2 | 4.3% | . | 2.5% | -6.6% | -1.7% | -30.0%
Cc1ccc(Nc2nc(CSc3nnnn3-c3ccccc3)cs2)cc1 | 11.2µM*[quencher] | 4.3% | 12.5% | ? | -1.9% | 0.4%
Cc1ccc(-c2[nH]nc(N)c2N=Nc2ccccc2C)cc1 | 11.2µM*[quencher] | 1.6% | -5.2% | 15.8µM* | -2.0% | 0.1%
COc1cc([C@@H]2c3cc4c(cc3[C@@H](OC3OC5COC(C)OC5C(O)C3O)[C@H]3COC(=O)[C@H]23)OCO4)cc(OC)c1O (some centres not stated) | -11.9% | -16.9% | -6.3% | -10.4% | 1.4% | -1.5%
COc1ccc(NC(=O)N2CC[C@@]3(CCCN(C(=O)c4cccc(F)c4)C3)C2)cc1 | . | 10.7% | . | . | . | .
Cc1ccc(CN2C(=O)c3ccccc3CC2(C)C(=O)NC2CCCCC2)cc1 (configuration not stated) | -15.2% | . | -6.0% | -11.4% | 2.6% | ?
O=C(/C=C/c1ccccc1)CC(=O)c1ccccc1O | ? | 4.0% | ? | 12.6µM* | -2.7% | -4.0%
c1coc(C2Nc3cccc4cccc(c34)N2)c1 | 7.94µM*[quencher] | -37.9% | ? | 11.2µM* | 17.7% | ?
CC1Cc2ccccc2N1S(=O)(=O)c1cccc(C(=O)NCCCO)c1 (configuration not stated) | -6.5% | 2.4% | -6.2% | -3.5% | 7.1% | -1.3%
CSC(=[SH+])N=N/C(=C1/C=CC=CN1)c1ccccn1.[Cu][Br] | . | -12.6%[14.2 µM] | . | . | . | .
CN(C)c1ccc(/C=N/NC(=O)c2cc(-c3ccc4c(c3)OCO4)n[nH]2)cc1 | ? | 1.4% | 11.1% | 2.51µM* | -2.4% | -3.1%
SMILES | Tau fluor cs | GoLoco inh red | Tau fibril FP | Tau ThT inhib | TRb-SRC2 inh | TexasRed fluor
COc1ccc(C2=Nn3c(nnc3-c3ccccc3OC)SC2)c(OC)c1 | . | . | . | . | 2.7% | -1.5%
CCc1ccc2oc(C(=O)Nc3nc(-c4ccc(F)cc4)ns3)c(C)c2c1 | -10.2% | . | -18.0% | -15.0% | -2.3% | 0.7%
CCOc1ccc(CCNC(=O)CN2C(=O)COc3ccc(S(=O)(=O)N(CC)CC)cc32)cc1 | ? | . | -4.1% | ? | -17.0% | ?
CC(C)Cn1[nH]c2c3c(ccc2c1=O)C(=O)c1ccccc1C3=O | ? | 2.2% | 4.1% | 14.1µM* | 10.1% | -3.7%
Cc1noc(C)c1-c1ccc2ncnc(NCc3ccco3)c2c1 | . | . | . | . | 2.2% | -1.1%
Cc1cccc(C2(c3cccc(C)c3)CC2C(=O)NCC2CCCO2)c1 (configuration not stated) | 6.7% | 10.5% | 11.7% | 0.7% | 6.7% | -0.5%
O=C(Cn1c(=O)n(Cc2ccc3c(c2)OCO3)c(=O)c2ccccc21)Nc1cccc(Cl)c1 | ? | . | 28.2µM* | ? | 8.0% | 1.1%
CCCc1cc(=O)c2c(O)ccc(OC)c2o1 | -13.2% | -3.0% | 0.7% | -3.6% | -6.3% | 0.8%
O=C1c2cccnc2-c2ncccc21 | 2.7% | -7.0% | -4.5% | 1.0% | . | .
Cc1ccc(/C=c2/sc3nnc(-c4ccccc4Cl)n3c2=O)o1 | -20.3% | 68.2% | 1.9% | ? | -2.4% | -2.5%
CC(=O)Nc1ccc(Nc2nc(C)c([N+](=O)[O-])c(N(C)c3ccccc3)n2)cc1 | 17.8µM*[quencher] | 3.2% | ? | 15.8µM* | 8.4% | -4.9%
COc1cc(C2Nc3cccc4cccc(c34)N2)cc(OC)c1O | 4.47µM*[quencher] | -17.6% | ? | 15.8µM* | -6.3% | -0.4%
O=C(O)CC/C(=C\c1ccc(N2CCOCC2)c([N+](=O)[O-])c1)c1nc2ccccc2s1 | -12.1% | 8.8% | -3.5% | 7.94µM* | 1.6% | -3.0%
N#C/C(=N\Nc1ccc(S(=O)(=O)N2CCCCC2)cc1)C(N)=S | -13.2% | 2.9% | -5.1% | 12.6µM* | 4.1%[53 µM] | -4.3%[53 µM]
COc1ccc(-c2nc(-c3cccc([N+](=O)[O-])c3O)cc(=O)o2)cc1OC | -11.8% | -10.4% | -14.2% | ? | -6.1% | -1.8%
O=C1/C(=C\c2ccco2)SC(=S)N1C1CCS(=O)(=O)C1 (configuration not stated) | ? | 23.6% | ? | 25.1µM* | 9.7% | -9.0%
CCc1cccc(NC(=O)c2cc3c(=O)[nH]c4ccccc4c3n2C)c1 | -18.5% | . | ? | ? | 5.9% | -3.0%
CCOc1ccc(-c2nc(N)ncc2Oc2ccc(OC)cc2)c(O)c1 | ? | -3.7% | ? | ? | 4.3% | -1.2%
CCOC(=O)/C(C#N)=C/c1cc2cc(C)c(C)cc2nc1Cl | -1.8% | 3.1% | 1.7% | -11.0% | 2.6% | -1.6%
